Measurements: PubChem BioAssay (Tox21)
Calls of active or inactive are those of the source. Calls come from the whole dose curve; as a rule, active = well fitted curve in the direction sought with a large enough effect in the repeat runs; inconclusive = weak or mixed curves; inactive = flat fitted curve, though single readings scatter.

assay: qHTS assay to test for compound auto fluorescence at 460 nm (blue) in HEK293 cells (AID 720678); conditions: blue autofluorescence 405/460 nm; series mostly up to 91.3 µM
Source text: National Center for Advancing Translational Sciences [NCATS]
NIH Chemical Genomics Center [NCGC]
U.S. Environmental Protection Agency [EPA]
National Institutes of Environmental Health Sciences [NIEHS]
National Toxicology Program [NTP]
U.S. Food and Drug Administration [FDA]
Compound auto fluorescence often interferes with screening of the compound library against various biological targets and signaling pathways. Some of these compounds may have fluorophoric properties. Such properties may interfere with the assay outputs resulting in false positives and/or negatives. To decrease such complications and ensure the compound activities are relevant in terms of biological response, the Tox21 10K compound library was screened for auto fluorescence.
From the fluorophores used as reporter signals in our screening assays, the auto fluorescence equivalencies of compounds against three fluorophores have been evaluated: Triamterene, Fluorescein and Rose Bengal sodium for blue, green and red fluorescence, respectively. The fluorescence intensities were measured using Excitation/Emission wavelengths at 405/460nm, 485/535nm and 540/590nm for blue, green and red labels, respectively. This assay includes the blue fluorescence data.
Tox21 Assay Protocol Summary:
2,000 HEK293 cells in 5 uL of culture medium containing 10% dialyzed FBS per well were dispensed into black wall/clear bottom 1536-well plates using a Multidrop Combi Dispenser (Thermo Scientific). The assay plates were incubated for 4-5 hr at 37C to allow cell attachment to the well bottom, followed by the transfer of 23 nL compound or DMSO vehicle by a pintool work station (Kalypsys, San Diego, CA). After the assay plates were incubated overnight at 37C and 5% CO2, fluorescence intensities in the assay plates were measured by an Envision (PerkinElmer, Shelton, CT) plate reader using three labels for measuring blue, green and red fluorescence at […] 460, 535 and 590nm respectively.
% is set by controls: 0 for no effect and ±100 for the full control effect.

SMILES | outcome | fluorescence, % of triamterene
Nc1cccc([N+](=O)[O-])c1 | inactive | –
CCC(Cl)CCC(Cl)C(Cl)CC(Cl)C(Cl)C(Cl)CCl (stereo not given) | inactive | –
COc1ccnc(CS(=O)c2nc3ccc(OC(F)F)cc3[nH]2)c1OC (stereo not given) | inactive | –
O=C1CCC(=O)O1 | inactive | –
COc1cc2nc(N3CCN(C(=O)C4COc5ccccc5O4)CC3)nc(N)c2cc1OC (stereo not given) | inactive | –
CCc1c(C(=O)NN2CCCCC2)nn(-c2ccc(Cl)cc2Cl)c1-c1ccc(Br)cc1 | inactive | –
CCn1cc(C(=O)O)c(=O)c2cnc(N3CCNCC3)nc21 | – | -0.0251% [at 18.6 µM] (inactive)
CC(C)(O)c1ccc(CNC(=O)c2cccnc2Oc2ccc(F)cc2)cc1 | inactive | –
NCC(=O)CCC(=O)O | inactive | –
CCO[Si](CCCCl)(OCC)OCC | inactive | –
CCOC(=O)C(F)(F)F | inactive | –
OC(CN1CCC(Cc2ccc(F)cc2)CC1)c1ccc(Cl)cc1 (stereo not given) | inactive | –
O=C1c2ccccc2S(=O)(=O)N1CCCCN1CCN(c2ncccn2)CC1 | inactive | –
O=P(O)(OCc1ccccc1)OCc1ccccc1 | inactive | –
O=C(O)c1nc(Cl)c(Cl)c(Cl)c1Cl | inactive | –
CCCOC(C(=O)OC1CCN(C)CC1)(c1ccccc1)c1ccccc1 | inactive | –
CCCCCCCC/C=C\CCCCCCCC(=O)OCC | inactive | –
Cc1cc(N)c2cc(NC(=O)Nc3ccc4nc(C)cc(N)c4c3)ccc2n1 | inactive | –
O=C(O)CNCC(=O)O | – | -0.267% [at 3.72 µM] (inactive)
CC(=O)NO | inactive | –

SMILES | outcome | fluorescence, % of triamterene
CCCn1cnc2c1c(=O)n(CCCCC(C)=O)c(=O)n2C | inactive | –
CCc1cc(C2=C(C(=O)O)N(c3ccccc3C(F)(F)F)S(=O)(=O)c3ccccc32)cc2c1OCO2 | inactive | –
C[N+]1(CC2COC(c3ccccc3)(C3CCCCC3)O2)CCCCC1 (stereo not given) | inactive | –
CNC(=O)CN(CCN(CCN(CC(=O)[O-])CC(=O)NC)CC(=O)[O-])CC(=O)[O-].O.[Gd+3] | inactive | –
CN1CCC(N(Cc2cccs2)c2ccccc2)CC1 | inactive | –
CCC(=O)O[C@]1(C(=O)CCl)[C@@H](C)C[C@H]2[C@@H]3CCC4=CC(=O)C=C[C@]4(C)[C@@]3(F)[C@@H](O)C[C@@]21C | inactive | –
S=C([S-])NCCNC(=S)[S-].[Mn+2] | inactive | –
CO[C@@H]1[C@H](OC(=O)/C=C/C=C/C=C/C=C/C(=O)O)CC[C@]2(CO2)[C@H]1[C@@]1(C)O[C@@H]1CC=C(C)C | inactive | –
CCC(CC)Nc1ccc(C)c(C)c1 | inactive | –
Nc1cccc(S(=O)(=O)c2cccc(N)c2)c1 | inactive | –
O=C(O)CC(=O)C(=O)O | inactive | –
CN(C)c1ccc(CCO)cc1 | inactive | –
C[C@H]1C[C@H]2[C@@H]3CCC4=CC(=O)C=C[C@]4(C)[C@@]3(Cl)[C@@H](O)C[C@]2(C)[C@@]1(O)C(=O)CO | inactive | –
CCCCCC[C@@H](O)C/C=C\CCCCCCCC(=O)OC | inactive | –
OCCNCc1ccccc1 | inactive | –
C=CC(=O)OCCOCCOC(=O)C=C | inactive | –
CC(C)=CCC/C(C)=C/CC/C(C)=C/CO | inactive | –
COc1cc(Cl)c(OC)cc1N | inactive | –
CC[N+](C)(CC)CCOC(=O)C(O)(c1ccccc1)C1CCCCC1 (stereo not given) | inactive | –
NCCCN1CCOCC1 | inactive | –
